Source: PubChem (National Center for Advancing Translational Sciences (NCATS))
Shown are actives, neighbours in structure and some others; about 2.9% of the full set was active somewhere.
ClpP mod: qHTS Assay for Activators of ClpP; purified B. subtilis ClpP, FRET peptide cleavage, 20 min; Potency, µM (titrated, usually from 57.5 µM), inactives show at the highest dose activity change, negative = active; AID 651965, 2013; ATP-dependent Clp protease proteolytic subunit (Bacillus subtilis (strain 168)), P80244; 340,000 tested, 1.9% active; active = well fitted falling curve with a large enough effect; inconclusive = small, poorly fitted or top-dose-only effect; inactive = no such curve, though single readings can be large or run the other way; note: potency is the fitted concentration of half-maximal effect; the source files actives as falling curves though it sought activators and does not explain the sign; nearly all actives have a fitted effect of over 65% in size
Target sequence (P80244 whole entry, looked up): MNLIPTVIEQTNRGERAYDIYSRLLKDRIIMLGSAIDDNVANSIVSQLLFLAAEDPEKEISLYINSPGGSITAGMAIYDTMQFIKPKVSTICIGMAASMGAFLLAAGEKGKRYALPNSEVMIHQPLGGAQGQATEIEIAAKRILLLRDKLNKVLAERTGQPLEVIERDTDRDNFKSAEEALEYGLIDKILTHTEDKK
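FRET quenching reversal measured ClpP activation: 10 microg/mL B. subtilis ClpP at pH 8 with the FRET-FV decapeptide, read at 430 nm after 320 nm excitation. The 20-min minus 0-min signal was scaled between DMSO/no-enzyme wells and ADEP (5.8 microM final).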
GLP-1R inv ag: qHTS of GLP-1 Receptor Inverse Agonists (Inhibition Mode); Glucagon-like peptide 1 receptor (Homo sapiens), P43220; HEK293 GLP-1R CRE-luciferase, luminescence, 24 h; GLP-1R form is constitutively active; Potency, µM (top dose mostly 38.3 µM), inactives show at the top dose activity change, negative = inhibition, actives largely listed as inhibitors; 410,000 tested, 1.6% active; AID 624417, 2012; note: potency is the fitted concentration of half-maximal effect; % is set by controls: 0 for no effect and ±100 for the full control effect; nearly all actives have a fitted effect of over 55% in size
Target sequence (P43220 whole entry, looked up): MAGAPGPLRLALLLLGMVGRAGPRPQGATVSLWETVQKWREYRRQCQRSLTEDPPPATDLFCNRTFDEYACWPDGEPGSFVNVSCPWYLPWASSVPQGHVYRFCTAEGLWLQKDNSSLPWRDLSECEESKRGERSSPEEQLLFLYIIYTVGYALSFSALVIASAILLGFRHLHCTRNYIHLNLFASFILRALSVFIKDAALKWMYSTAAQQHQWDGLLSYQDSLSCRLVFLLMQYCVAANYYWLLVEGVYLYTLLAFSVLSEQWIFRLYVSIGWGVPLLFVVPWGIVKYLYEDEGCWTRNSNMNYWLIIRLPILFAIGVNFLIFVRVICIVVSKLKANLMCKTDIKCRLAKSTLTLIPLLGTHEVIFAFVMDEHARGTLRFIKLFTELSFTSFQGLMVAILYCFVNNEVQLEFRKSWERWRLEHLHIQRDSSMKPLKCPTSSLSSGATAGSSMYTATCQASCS
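Assay principle: reduced luminescence from a cAMP-responsive reporter in HEK293 cells co-expressing a constitutively active GLP-1R. Conditions: 24 hr compound incubation, 37 deg C, 5% CO2.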
LDHA block: qHTS assay for inhibitors of human lactate dehydrogenase; purified LDHA, NADH/diaphorase-resazurin fluorescence; active compounds read low; activity change, % (values are at about 110 or 230 µM); 480,000 tested, 0.15% active; AID 1347041, 2019; in the data active = activity change below about -30%; inconclusive = mostly about -25% to -30%;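 note: plate controls were DMSO wells for no effect and wells without enzyme for full effect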
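Resorufin fluorescence (ex540/em590), read at 0 and 20 min after diaphorase/resazurin addition, reports the NADH left after a 5 min room-temperature reaction of 2 nM human LDH5 with 0.06 mM NADH and 0.2 mM pyruvate.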
p53 reactivator: qHTS assay for re-activators of p53 using a Luc reporter. H1299 p53-A138V BP100-luciferase reporter, luminescence, 24 h. Potency, µM (highest dose often 92.2 µM), for the others: at the top dose activity change, positive = activation, actives largely listed as activators. 320,000 tested, 0.063% active; note: potency is the fitted concentration of half-maximal effect; % of control where 0% means no effect; nearly all actives have a fitted effect of over 45% in size
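H1299 (p53-null), stable ts p53-A138V + BP100-Luc; 1000 cells/well, Opti-MEM/10% FBS; cpd 4 pt, 1:5; 24 h, 37 deg C, 5% CO2; detection reagent 10 min RT; luminescence.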
GLP1R cytotox: qHTS of GLP-1 Receptor Inverse Agonists: Cytotox Screen; HEK293 cAMP-luciferase reporter cells, luminescence, 24 h; AID 624418, 2012; Potency, µM (titrated, usually from 38.3 µM), without a hit: at the highest dose activity change, negative = inhibition, hits mostly inhibitors; 410,000 tested, 0.13% active;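 note: loss of luciferase light is scored as toxicity; potency is the fitted concentration of half-maximal effect; % is set by controls: 0 for no effect and ±100 for the full control effect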
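MLSMR compounds, 24 hr on cells at 37 deg C/5% CO2; luminescence after luciferase reagent (12 min RT). Inhibition counted as the undesired cytotoxic outcome.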
GLP-1R agonist: qHTS of GLP-1 Receptor Agonists; Glucagon-like peptide 1 receptor (Homo sapiens), P43220; HEK293 GLP-1R CRE-luciferase, luminescence, 4-6 h; cells express a hypersensitive GLP-1R form; Potency, µM (top dose mostly 45.6 µM), without a hit: at the highest dose activation, usual class: activators; 380,000 tested, 0.007% active; AID 624172, 2012; note: potency is the fitted concentration of half-maximal effect; % of control where 0% means no effect
* hit, by the source's call; ? = inconclusive; . = no result shown; [ ] = dose if it differs, or a comment. Unless noted, calls come from the whole dose curve; as a rule, active = well fitted curve in the direction sought with a large enough effect; inconclusive = small, poorly fitted or top-dose-only effect, or another doubt; inactive = no such curve, though single readings can be large; an effect the other way counts as inactive or inconclusive.

SMILES	ClpP mod	GLP-1R inv ag	LDHA block	p53 reactivator	GLP1R cytotox	GLP-1R agonist
CC1CCc2[nH]c3ccc(C(=O)N(C)CC(=O)Nc4ccccc4Br)cc3c2C1 (stereo not drawn)	15.8µM*	?	-0.7	-10.9%	?	0.5%
CCOC(=O)c1c(C=O)c2ccccc2n1Cc1ccccc1	-1.7%	10µM*	-1.6	6.3%	-5.2%	24.6%
CCOc1cc(CNCCc2c[nH]c3ccccc23)cc(Cl)c1OC	.	11.2µM*	-1.2	1.1%	?	2.3%
COc1ccc(NC2=NCC(C)S2)cc1 (stereo not drawn)	.	20.9%	-2.9	?	?	8.6%
Cc1ccc2c(c1)CC1(CN2C)C(=O)NC(=O)N(CCC2=CCCCC2)C1=O (stereo not drawn)	15.8µM*	-24.2%	6.2	-3.2%	28.8%	-0.3%
COc1cccc(C2CC3C(=O)C=CC2N3Cc2ccccc2)c1 (stereo not drawn)	-2.2%	?	9.4	-0.9%	-22.4%	10.5%
COc1ccc2sc(-c3ccccc3OC)c(-c3ccc(OCCN4CCOCC4)cc3)c2c1	28.2µM*	?	-3.3	2.0%	0.1%	14.5%
Cc1ccccc1-n1c(/C=C/c2c(C)[nH]c3ccccc23)nc2ccccc2c1=O	-1.1%	3.98µM*	-5.7	.	-10.6%	.
CCOP(=O)(OCC)c1nc(-c2ccc(Br)cc2)oc1N1CCCCC1	4.5%	8.91µM*	-1.6	-1.3%	1.5%	13.4%
COc1ccc(NC(=O)CN(c2ccc([N+](=O)[O-])cc2)S(=O)(=O)c2ccccc2)cc1	0.9%	6.31µM*	-0.1	-6.3%	?	2.7%
COC(=O)C1=C(c2cccc(OCc3ccccc3)c2)C[C@@H]2CC[C@H]1N2C(=O)NCc1ccccc1OC	-3.5%	?	-0.8	-10.0%	9.3%	3.6%
Cc1cccc(N(CC(=O)NCCSc2ccc(Cl)cc2)S(=O)(=O)c2ccccc2)c1C	-1.7%	10µM*	-15.0	.	-4.6%	.
COc1ccccc1CN1CCCC(C(=O)c2ccccc2SC)C1 (stereo not drawn)	-27.8%	-2.2%[0.307 µM]	-5.8	-4.6%	-0.4%[0.307 µM]	-2.3%
O=C(Nc1ccc(Cl)c(C(F)(F)F)c1)c1ccc2c(c1)CCN2S(=O)(=O)c1ccccc1	-5.9%	5.01µM*	-3.2	.	-24.3%	.
CNCC[C@H](Oc1cccc2ccccc12)c1cccs1	0.6%	11.2µM*	-5.4	.	-13.0%	-1.3%
COc1ccc(CNCCc2c(C)[nH]c3ccc(OC)cc23)c(F)c1	.	.	-0.8	.	.	.
COCCNC(=O)CN1C(=O)C(C)N=C(c2ccccc2)c2cc(Cl)ccc21 (stereo not drawn)	-2.4%	-3.3%	-2.7	-3.3%	7.4%	16.4%
O=C1NC(=O)C(=Cc2ccc(OCCOc3ccc([N+](=O)[O-])cc3)cc2)C(=O)N1	.	?	?	-5.6%	-13.0%	-11.6%
CCC(=Nc1ccc2c(c1)CCC2)c1c(O)n(C)c(=O)n(C)c1=O	-2.2%	7.6%	1.0	-3.8%	12.8%	-1.3%
COc1cc(OC)cc(-c2sc3ccc(OC)cc3c2-c2ccc(OCCN3CCOCC3)cc2)c1	8.91µM*	?	-5.9	-5.1%	-1.1%	19.1%
O=C1C=CC2C3C(=O)N(c4ccccc4)C(=O)C3C1N2Cc1ccccc1 (stereo not drawn)	-2.6%	?	2.8	.	10µM*	-17.8%
Cc1ccc(S(=O)(=O)N(CC(=O)NCCSc2ccc(Cl)cc2)c2ccccc2C)cc1	-2.8%	11.2µM*	1.7	.	-2.6%	.
CN1C(=O)C(Cc2ccc3c(c2)OCO3)C(=O)N(C)C1=O	.	.	.	8.8%	.	.
Cc1ccc2cc(CN(CC3CCCO3)S(=O)(=O)c3ccccc3)c3nnnn3c2c1 (stereo not drawn)	-2.1%	-15.0%	-8.0	-8.2%	?	9.2%
COc1ccc(-c2nc3ccc(C)cn3c2NCc2ccccc2)cc1SC1CCCCC1	3.4%	?	0.1	-5.9%	?	-1.4%
SMILES	ClpP mod	GLP-1R inv ag	LDHA block	p53 reactivator	GLP1R cytotox	GLP-1R agonist
O=C1NC(=O)N(Cc2ccccc2)C(=O)/C1=C\C=C\c1ccco1	.	?	0.3	8.2%	?	11.8%
CCN(CCCl)c1cc(CN(C)C)cc(NC(=O)c2ccc(C(=O)Nc3cc(CN(C)C)cc(N(CC)CCCl)c3)cc2)c1	-4.2%	?	5.3	.	2.82µM*	-9.1%
CCCCN1CCC(O)(c2ccccc2)C(C(=O)c2ccccc2)C1 (stereo not drawn)	-3.0%	10.4%	-1.7	0.0%	1.0%	-5.8%
COc1ccc(C(=O)C(CN2CCOCC2)c2ccccc2)cc1F (stereo not drawn)	-1.0%	-4.0%	-2.7	-48.5%	?	-35.1%
CCOC(=O)c1ccccc1NC(=O)N(Cc1ccc(CC)cc1)Cc1cn[nH]c1-c1ccc(OC)cc1	35.5µM*	?	3.8	.	-39.7%	.
O=c1c2ccccc2[se]n1-c1ccccc1	-0.6%	?	-107.7*	1.0%	0.2%	6.7%
COc1ccccc1N1C(=O)NC(=O)/C(=C/c2ccc3c(c2)Cc2ccccc2-3)C1=O	.	26.2%	-32.5*	2.3%	-3.7%	5.3%
Cc1ccc(S(=O)(=O)N2Cc3ccccc3-n3nncc3C2)cc1	-0.5%	0.3%	-11.8	.	-7.2%	-0.3%
CCC[N+]12CCC(CC1)C(C(O)(c1ccccc1)c1ccccc1)C2 (stereo not drawn)	-0.9%	-15.2%	-1.7	2.1%	6.1%	4.3%
CN(C)CCCN(C(=O)CCc1ccccc1)c1nc2ccc(Br)cc2s1	.	6.31µM*	-1.7	3.3%	?	10.0%
COC(=O)C1=C(C)N(Cc2ccccc2)C(=NCc2cccc(C(F)(F)F)c2)N[C@H]1c1cccc(F)c1	-3.1%	?	4.0	-6.9%	22.4µM*	-20.9%
Cc1cccc(Nc2nc(N)c([N+](=O)[O-])c(NCc3ccccc3)n2)c1	.	?	-0.6	-6.4%	?	?
N#C/C(=C\c1ccc(N2CCOCC2)o1)c1nc2ccccc2[nH]1	2.6%	?	15.2	6.4%	51.0%	-13.7%
CC[C@@H](C(=O)[C@@H](C)[C@@H](O)[C@H](C)[C@@H]1O[C@@H]([C@@H](CC)C(=O)O)CC[C@@H]1C)[C@H]1O[C@]2(C=C[C@@H](O)[C@]3(CC[C@@](C)([C@H]4CC[C@](O)(CC)[C@H](C)O4)O3)O2)[C@H](C)C[C@@H]1C	-0.9%	?	-2.7	.	3.98µM*	-15.5%
O=C(Nc1ccccc1-c1ccc(Cl)cc1)c1cccnc1Cl	.	.	.	.	.	16.3%[96 µM]
